Inconclusive results are not listed. Calls of active or inactive are those of the source. Calls follow the shape of the full dose curve.
What was measured:
[1] = molecular target: Acetylcholinesterase (Homo sapiens) (UniProt P22303); assay: Acetylcholinesterase (AChE) small molecule antagonists: colormetric cell-based qHTS assay (AID 1347395); also: nearly all actives have a fitted effect of over 30% in size
Procedure, shortened: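 SH-SY5Y cells attached overnight, exposed to compound 30 min at 37 C, then given DTNB/acetylthiocholine; after 90 min at 37 C, colorimetric thiocholine read gives cellular AChE activity.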

[2] = molecular target: Acetylcholinesterase (Homo sapiens) (UniProt P22303); assay: Acetylcholinesterase (AChE) small molecule antagonists: enzyme-based qHTS assay (AID 1347397); details: Potency: AChE enzyme activity inhibition; outcome: AChE enzyme activity inhibition; also: nearly all actives have a fitted effect of over 55% in size
Procedure, shortened: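 Recombinant human AChE, dispensed at 50 mU/mL, was preincubated with Tox21 10K compounds or DMSO vehicle for 30 min at room temperature. DTNB plus acetylthiocholine was then added, and thiocholine was measured colorimetrically after a further 10 min.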

[3] = molecular target: Acetylcholinesterase (Homo sapiens) (UniProt P22303); assay: Acetylcholinesterase (AChE) small molecule antagonists: fluorescence cell-based qHTS assay (AID 1347398); details: Potency: AChE activity; outcome: AChE activity; also: nearly all actives have a fitted effect of over 50% in size
Procedure, shortened: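 Human SH-SY5Y cells were plated overnight at 37 C, exposed to compound for 30 min at 37 C, 5% CO2, then given acetylthiocholine plus Thiolite Green for 40 min at room temperature; thiocholine fluorescence (Ex/Em 490/520 nm) reports endogenous AChE activity.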

[4] = molecular target: Acetylcholinesterase (Homo sapiens) (UniProt P22303); assay: Acetylcholinesterase (AChE) small molecule antagonists: enzyme-based qHTS assay with human liver microsomes (AID 1347399); details: Potency: qHTS inhibition; outcome: qHTS inhibition; also: nearly all actives have a fitted effect of over 60% in size
Procedure, shortened: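 Recombinant human AChE (50 mU/mL in the enzyme mix) and human liver microsomes (0.25 mg/mL final) were preincubated with compound and NADPH (0.25 mg/mL final) for 30 min at 37 C. Acetylthiocholine/DTNB was then added; thiocholine was read colorimetrically after 10 min at room temperature.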
% is scaled to controls: 0 for no effect and ±100 for the full control effect.

Acetylcholinesterase (Homo sapiens), sequence (P22303 whole entry, looked up): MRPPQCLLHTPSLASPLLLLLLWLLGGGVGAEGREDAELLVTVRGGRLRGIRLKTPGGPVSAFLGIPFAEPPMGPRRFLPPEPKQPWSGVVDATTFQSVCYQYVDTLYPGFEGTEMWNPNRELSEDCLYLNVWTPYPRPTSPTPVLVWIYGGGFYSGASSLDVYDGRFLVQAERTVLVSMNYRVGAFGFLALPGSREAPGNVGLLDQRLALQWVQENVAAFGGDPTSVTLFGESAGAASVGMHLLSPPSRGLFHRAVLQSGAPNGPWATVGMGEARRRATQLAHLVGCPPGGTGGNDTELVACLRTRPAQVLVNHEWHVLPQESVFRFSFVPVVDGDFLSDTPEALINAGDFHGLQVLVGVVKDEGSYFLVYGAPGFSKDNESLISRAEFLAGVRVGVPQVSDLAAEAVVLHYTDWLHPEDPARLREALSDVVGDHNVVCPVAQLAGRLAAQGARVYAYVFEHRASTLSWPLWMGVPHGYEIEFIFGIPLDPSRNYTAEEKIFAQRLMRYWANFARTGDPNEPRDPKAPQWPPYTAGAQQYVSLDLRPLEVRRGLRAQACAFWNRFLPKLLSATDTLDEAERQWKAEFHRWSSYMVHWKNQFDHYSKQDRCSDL

COC(=O)C(C)=O
inactive: Potency [1] | Potency [2] | Potency [3] | Potency [4]

C[C@@H]1C[C@H]2[C@@H]3C[C@H](F)C4=CC(=O)C(Cl)=C[C@]4(C)[C@@]3(F)[C@@H](O)C[C@]2(C)[C@@]1(O)C(=O)CO
inactive: Potency [1] | Potency [2] | Potency [3] | Potency [4]

NCCCNCCSP(=O)(O)O
inactive: activity, negative = inhibition [1] 2.88% [at 10.5 µM] | activity change, negative = inhibition [2] -0.97% [at 10.5 µM] | activity change, negative = inhibition [3] 1.49% [at 10.5 µM] | activity change, negative = inhibition [4] 5.32% [at 10.5 µM]

CN(C)CCCO[C@@H]1[C@H]2OC(C)(C)O[C@H]2O[C@@H]1C(O)CO (some centres undefined)
inactive: Potency [1] | Potency [2] | Potency [3] | Potency [4]

O=C(CO)[C@@H](O)[C@H](O)[C@@H](O)CO
inactive: Potency [1] | Potency [2] | Potency [3] | Potency [4]

O=C(O)CNC(=O)c1ccccc1I
inactive: Potency [1] | Potency [2] | Potency [3] | Potency [4]

CC(=O)c1ccc2c(c1)Cc1ccccc1-2
inactive: Potency [1] | Potency [2] | Potency [3] | Potency [4]

CN(C)CCCOc1nn(Cc2ccccc2)c2ccccc12
inactive: Potency [1] | Potency [2] | Potency [3] | Potency [4]

CC(Cc1ccccc1)(NC(=O)CN)c1ccccc1 (centres undefined)
inactive: Potency [1] | Potency [2] | Potency [3] | Potency [4]

CCOC(=O)c1nc(C(Cl)(Cl)Cl)n(-c2ccc(Cl)cc2Cl)n1
inactive: Potency [1] | Potency [2] | Potency [3] | Potency [4]

Nc1ccc(F)cc1F
inactive: Potency [1] | Potency [2] | Potency [3] | Potency [4]

c1ccc(B(c2ccccc2)c2ccccc2)cc1
inactive: Potency [1] | Potency [2] | Potency [3] | Potency [4]

CCCCCCOC(=O)c1ccccc1O
inactive: Potency [1] | Potency [2] | Potency [3] | Potency [4]

CC(C)(C)N(CCO)CCO
inactive: Potency [1] | Potency [2] | Potency [3] | Potency [4]

OCC(CO)n1cnc(-c2ccc(F)cc2)c1-c1ccnc(Oc2ccccc2)n1
inactive: Potency [1] | Potency [2] | Potency [3] | Potency [4]

O=C1C=CCCC1
inactive: Potency [1] | Potency [2] | Potency [3] | Potency [4]

Cc1ccc(-c2ccccc2)cc1
inactive: Potency [1] | Potency [2] | Potency [3] | Potency [4]

CCOC(=O)[C@@](C)(N)Cc1ccc(O)c(O)c1
inactive: Potency [1] | Potency [2] | Potency [3] | Potency [4]

CC(C)OC(=O)c1cc2c(OCC(O)CNC(C)(C)C)cccc2[nH]1 (centres undefined)
inactive: Potency [1] | Potency [2] | Potency [3] | Potency [4]

CCCCCCCCCCCCCOP(=O)(O)O
inactive: Potency [1] | Potency [2] | Potency [3] | Potency [4]

C=CCON/C(CCC)=C1\C(=O)CC(C)(C)C(C(=O)OC)=C1O
inactive: Potency [1] | Potency [2] | Potency [3] | Potency [4]

N[C@H](C(=O)O)[C@@H](O)c1ccc(O)c(O)c1
inactive: Potency [1] | Potency [2] | Potency [3] | Potency [4]

OCC(O)c1ccccc1 (centres undefined)
inactive: Potency [1] | Potency [2] | Potency [3] | Potency [4]

Nc1cccc2c(N)cccc12
inactive: Potency [1] | Potency [2] | Potency [3] | Potency [4]

CCCCCCCCCC(C)C=O (centres undefined)
inactive: Potency [1] | Potency [2] | Potency [3] | Potency [4]

COc1ccc(NS(=O)(=O)c2ccc(N)cc2)nn1
inactive: Potency [1] | Potency [2] | Potency [3] | Potency [4]

NC(=O)c1c(Cl)cccc1Cl
inactive: Potency [1] | Potency [2] | Potency [3] | Potency [4]

O=C1CC2(CCCC2)CC(=O)N1
inactive: Potency [1] | Potency [2] | Potency [3] | Potency [4]

O=S(O)(O)=S
inactive: activity, negative = inhibition [1] -0.643% [at 10.5 µM] | activity change, negative = inhibition [2] 0.136% [at 10.5 µM] | activity change, negative = inhibition [3] 2.89% [at 10.5 µM] | activity change, negative = inhibition [4] 0.162% [at 10.5 µM]

CCCCOC(=O)CCCCC(=O)OCCCC
inactive: Potency [1] | Potency [2] | Potency [3] | Potency [4]

c1coc(Cn2cccc2)c1
inactive: Potency [1] | Potency [2] | Potency [3] | Potency [4]

CC1=CCC(C(C)C)C=C1 (centres undefined)
inactive: Potency [1] | Potency [2] | Potency [3] | Potency [4]

c1ccc(-c2nc[nH]c2-c2ccccc2)cc1
inactive: Potency [1] | Potency [2] | Potency [3] | Potency [4]

O=C(O)c1cccc(-c2noc(-c3ccccc3F)n2)c1
inactive: Potency [1] | Potency [2] | Potency [3] | Potency [4]

CCCCOC(=O)C(C)CC (centres undefined)
inactive: Potency [1] | Potency [2] | Potency [3] | Potency [4]

Fc1ccc(C(c2ccc(F)cc2)N2CCN(C/C=C/c3ccccc3)CC2)cc1
inactive: Potency [1] | Potency [2] | Potency [3] | Potency [4]

CC1(C)C(=O)N(CO)C(=O)N1CO
inactive: Potency [1] | Potency [2] | Potency [3] | Potency [4]

N#CCCOCCC#N
inactive: Potency [1] | Potency [2] | Potency [3] | Potency [4]

CCCCCCCCCCCC(C)=O
inactive: Potency [1] | Potency [2] | Potency [3] | Potency [4]

COC(=O)c1ccc(I)cc1S(=O)(=O)NC(=O)Nc1nc(C)nc(OC)n1
inactive: Potency [1] | Potency [2] | Potency [3] | Potency [4]

Cc1ccc(C2OC[C@@H]3OC(c4ccc(C)cc4)O[C@H]([C@H](O)CO)[C@@H]3O2)cc1 (some centres undefined)
inactive: Potency [1] | Potency [2] | Potency [3] | Potency [4]

From PubChem BioAssay (Tox21)
